The full data set covers some 21,000 targets. This sample favours those with the largest changes.
Compound: Cc1cc(ccc1-c1ccccc1)C(=O)N1CCCN(CC1)C(=O)CCl [compound 10]
Test: probe-labelled cysteine peptide fold change vs DMSO (competition) (log2 fold change); higher = less target engagement (more negative = stronger competition)
Settings: THP-1, incubation time: 4 h
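Note: competitive profiling in live THP-1 cells: cysteine peptides tagged with an iodoacetamide desthiobiotin (IA-DTB) probe, intensity after compound treatment relative to DMSO-treated cells.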

**Q.** Which results are given for “PXN_P49023_387_TWHPEHFVCTHCQEEIGSR (UniProt P49023)”?
**A.** probe-labelled cysteine peptide fold change (10 µM): -0.0992; probe-labelled cysteine peptide fold change (50 µM): -0.106

**Q.** Which “probe-labelled cysteine peptide fold change” value (10 µM) does the source give for “PRR14L_Q5THK1_1503_AQDPSSAGCDQIHGAFAK (UniProt Q5THK1)” here?
**A.** Its value is -0.388.

**Q.** What about the “probe-labelled cysteine peptide fold change” value (50 µM) of the same target?
**A.** The value was -1.59.

**Q.** With “PRKCI_P41743_137_LYCANGHTFQAK (UniProt P41743)” as the target, how does the “probe-labelled cysteine peptide fold change” value (10 µM) read?
**A.** Its value is -0.00179.

**Q.** And the “probe-labelled cysteine peptide fold change” value (50 µM)?
**A.** The value was 0.0748.

**Q.** With “RNF113A_O15541_202_WDYQPDICK<|>RNF113B_Q8IZP6_196_WDYQPDICK (UniProt Q8IZP6+O15541)” as the target, how does the “probe-labelled cysteine peptide fold change” value (10 µM) read?
**A.** The value was -0.0623.

**Q.** What about the “probe-labelled cysteine peptide fold change” value (50 µM) of the same target?
**A.** Its value is -0.145.

**Q.** What does the source list for “PTPN1_P18031_344_EETQEDKDCPIKEEK (UniProt P18031)”?
**A.** probe-labelled cysteine peptide fold change (10 µM): -0.593; probe-labelled cysteine peptide fold change (50 µM): -1.57

**Q.** Which results are given for “PRKCD_Q05655_127_VLMSVQYFLEDVDCK (UniProt Q05655)”?
**A.** probe-labelled cysteine peptide fold change (10 µM): -0.226; probe-labelled cysteine peptide fold change (50 µM): -0.31

**Q.** Which “probe-labelled cysteine peptide fold change” value (10 µM) does the source give for “PSMC3_P17980_240_ACAAQTK (UniProt P17980)” here?
**A.** The value was -0.0208.

**Q.** And the “probe-labelled cysteine peptide fold change” value (50 µM)?
**A.** The value was -0.0025.

**Q.** How did the “probe-labelled cysteine peptide fold change” value (10 µM) turn out when “RAB10_P61026_124_CDMDDK (UniProt P61026)” was run?
**A.** Its value is -0.104.

**Q.** And the “probe-labelled cysteine peptide fold change” value (50 µM)?
**A.** Its value is 0.0844.

**Q.** How did the “probe-labelled cysteine peptide fold change” value (10 µM) turn out when “RAD50_Q92878_133_CAEIDREMISSLGVSK (UniProt Q92878)” was run?
**A.** The value was -0.195.

**Q.** And the “probe-labelled cysteine peptide fold change” value (50 µM)?
**A.** Its value is -0.429.

**Q.** Which “probe-labelled cysteine peptide fold change” value (10 µM) does the source give for “PUM1_Q14671_980_CIECVQPQSLQFIIDAFK (UniProt Q14671)” here?
**A.** The value was 0.213.

**Q.** What about the “probe-labelled cysteine peptide fold change” value (50 µM) of the same target?
**A.** Its value is -0.0133.

**Q.** How did the “probe-labelled cysteine peptide fold change” value (10 µM) turn out when “RFC3_P40938_32_NLVQCGDFPHLLVYGPSGAGKK (UniProt P40938)” was run?
**A.** The value was -0.11.

**Q.** What about the “probe-labelled cysteine peptide fold change” value (50 µM) of the same target?
**A.** The value was -0.186.

**Q.** Which “probe-labelled cysteine peptide fold change” value (10 µM) does the source give for “RAI14_Q9P0K7_139_TALHYAAAQGCLQAVQILCEHK (UniProt Q9P0K7)” here?
**A.** Its value is 0.0635.

**Q.** What about the “probe-labelled cysteine peptide fold change” value (50 µM) of the same target?
**A.** Its value is -0.0217.

**Q.** Which “probe-labelled cysteine peptide fold change” value (10 µM) does the source give for “PRKDC_P78527_2342_KNILEESLCELVAK (UniProt P78527)” here?
**A.** The value was -0.182.

**Q.** And the “probe-labelled cysteine peptide fold change” value (50 µM)?
**A.** Its value is -0.0562.

**Q.** For “RACGAP1_Q9H0H5_419_VDDIHAICSLLK (UniProt Q9H0H5)”, which “probe-labelled cysteine peptide fold change” value (10 µM) is on record?
**A.** The value was 0.00786.

**Q.** And the “probe-labelled cysteine peptide fold change” value (50 µM)?
**A.** Its value is 0.00467.

**Q.** For “RFXANK_O14593_205_CVEALLAR (UniProt O14593)”, which “probe-labelled cysteine peptide fold change” value (10 µM) is on record?
**A.** The value was 0.0175.

**Q.** What about the “probe-labelled cysteine peptide fold change” value (50 µM) of the same target?
**A.** The value was -0.265.

**Q.** Which “probe-labelled cysteine peptide fold change” value (10 µM) does the source give for “QRSL1_Q9H0R6_278_LCIGIPK (UniProt Q9H0R6)” here?
**A.** Its value is 0.155.

**Q.** What about the “probe-labelled cysteine peptide fold change” value (50 µM) of the same target?
**A.** Its value is 0.0481.

**Q.** For “RCSD1_Q6JBY9_181_RSQSDCGELGDFR (UniProt Q6JBY9)”, which “probe-labelled cysteine peptide fold change” value (10 µM) is on record?
**A.** The value was -0.852.

**Q.** And the “probe-labelled cysteine peptide fold change” value (50 µM)?
**A.** Its value is -1.19.

**Q.** Which “probe-labelled cysteine peptide fold change” value (10 µM) does the source give for “RNF126_Q9BV68_13+16_YFCHCCSVEIVPR (UniProt Q9BV68)” here?
**A.** The value was -0.268.

**Q.** And the “probe-labelled cysteine peptide fold change” value (50 µM)?
**A.** The value was -1.16.

**Q.** For “PTPN12_Q05209_164_ISCEDEQAR (UniProt Q05209)”, which “probe-labelled cysteine peptide fold change” value (10 µM) is on record?
**A.** Its value is 0.159.

**Q.** What about the “probe-labelled cysteine peptide fold change” value (50 µM) of the same target?
**A.** The value was 0.15.

**Q.** For “RAD54L2_Q9Y4B4_618_AFCVCCK (UniProt Q9Y4B4)”, which “probe-labelled cysteine peptide fold change” value (10 µM) is on record?
**A.** The value was -0.173.

**Q.** What about the “probe-labelled cysteine peptide fold change” value (50 µM) of the same target?
**A.** The value was -0.639.

**Q.** What does the source list for “PSMD11_O00231_257_YMLLCK (UniProt O00231)”?
**A.** probe-labelled cysteine peptide fold change (10 µM): 0.248; probe-labelled cysteine peptide fold change (50 µM): 0.241

**Q.** “PYCR1_P32322_262_SLLINAVEASCIR (UniProt P32322)” was tested. Which “probe-labelled cysteine peptide fold change” value (10 µM) did it give?
**A.** Its value is 0.0279.

**Q.** What about the “probe-labelled cysteine peptide fold change” value (50 µM) of the same target?
**A.** The value was 0.0718.

**Q.** How did the “probe-labelled cysteine peptide fold change” value (10 µM) turn out when “RHOC_P08134_20_TCLLIVFSK<|>RHOA_P61586_20_TCLLIVFSK<|>RHOB_P62745_20_TCLLIVFSK (UniProt P62745+P61586+P08134)” was run?
**A.** Its value is -0.323.

**Q.** And the “probe-labelled cysteine peptide fold change” value (50 µM)?
**A.** Its value is -0.507.

**Q.** With “PSMB8_P28062_7_ALLDVCGAPR (UniProt P28062)” as the target, how does the “probe-labelled cysteine peptide fold change” value (10 µM) read?
**A.** The value was -0.068.

**Q.** And the “probe-labelled cysteine peptide fold change” value (50 µM)?
**A.** The value was -0.273.

**Q.** Which results are given for “PRPS2_P11908_165_NCIIVSPDAGGAKR (UniProt P11908)”?
**A.** probe-labelled cysteine peptide fold change (10 µM): 0.121; probe-labelled cysteine peptide fold change (50 µM): -0.113

**Q.** Which “probe-labelled cysteine peptide fold change” value (10 µM) does the source give for “PSMB3_P49720_19_NCVAIAADRR (UniProt P49720)” here?
**A.** The value was 0.0313.

**Q.** What about the “probe-labelled cysteine peptide fold change” value (50 µM) of the same target?
**A.** Its value is 0.234.

**Q.** Which results are given for “RMND5A_Q9H871_328+336_CWYHSIFACPILR (UniProt Q9H871)”?
**A.** probe-labelled cysteine peptide fold change (10 µM): -0.0698; probe-labelled cysteine peptide fold change (50 µM): -0.177

**Q.** What does the source list for “RBM25_P49756_132_LQAFGFCEYKEPESTLR (UniProt P49756)”?
**A.** probe-labelled cysteine peptide fold change (10 µM): -0.148; probe-labelled cysteine peptide fold change (50 µM): -0.0661

**Q.** What does the source list for “PREX1_Q8TCU6_836_LSLCEDSPMVTLTVDNVHLEHGVVYEYVSTAGVR (UniProt Q8TCU6)”?
**A.** probe-labelled cysteine peptide fold change (10 µM): -0.0714; probe-labelled cysteine peptide fold change (50 µM): 0.185
